Reference: PubChem BioAssay AID463195 (Sanford-Burnham Center for Chemical Genomics, 2010)
Hit rate of the full screen: of about 330,000 compounds, about 4,600 (1.4%) were called active.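 How the source made its calls: active means inhibition of 40% or more at the single tested concentration; inactive means the rest.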 The sample as a whole holds a higher share of actives than the screen did.

assay: growth inhibitors of isogenic TIM10 control yeast, primary screen, counter-screen for tim10-1 yeast inhibitor project, luminescence, uHTS (AID 463195);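 further: wild-type TIM10 isogenic control strain grown at permissive 25 °C; 0% = DMSO yeast wells and 100% = minimal medium wells without yeast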; conditions: S. cerevisiae TIM10 strain growth, BacTiter-Glo luminescence, 24 h; at 10 µM; hits give high values

Structure (SMILES)	inhibition
Cc1noc(C)c1S(=O)(=O)Nc1ccc(C(=O)N2CCN(c3ccc(F)cc3)CC2)cc1	3.71% (inactive)
CCC(C)NC(=O)c1nn(C)c(=O)c2ccccc12 (stereo not given)	1.61% (inactive)
COCCn1c(C)cc(C(=O)COC(=O)/C=C/c2cccc(OC)c2)c1C	17.6% (inactive)
CCOC(=O)[C@@H]1[C@H]2COc3ccc(Br)cc3[C@H]2N2C(=O)N(c3ccc(C)cc3)C(=O)[C@@]12C	13.9% (inactive)
CCCN1CCn2c3c(c4cc(Br)ccc42)CCCC31 (stereo not given)	6.43% (inactive)
O=C(CC(O)(C(F)(F)F)C(F)(F)F)Nc1ccc(Cl)c(Cl)c1	88.8% (active)
CSc1ccccc1NC(=O)COC(=O)CCCOc1ccc(C)cc1	-8.29% (inactive)
COc1ccc(Nc2cc(=O)oc3ccccc23)cc1	-15.1% (inactive)
COc1cc(/C=N/n2c(C)n[nH]c2=S)ccc1OCc1ccccc1	8.61% (inactive)
CC(C(=O)Nc1ccc(F)c(F)c1F)N1CCCCCC1 (stereo not given)	-12.6% (inactive)
O=C(Nc1cccc(Cl)c1)OCc1ccccn1	47.9% (active)
CCc1cc(C(=O)c2ccc(OC)cc2)c(NC(=O)CN2CCN(C)CC2)s1	14.6% (inactive)
COCCCNC(=O)C1CC(=O)N(CCc2ccc(F)cc2)C1 (stereo not given)	-8.81% (inactive)
Cc1ccccc1N1CCN(C2CCCN(C(=O)c3ocnc3C)C2)CC1 (stereo not given)	-0.332% (inactive)
CCOC(=O)C1Sc2[nH]c(=O)sc2C(c2ccc(Cl)cc2)C1C(=O)OCC (stereo not given)	44.2% (active)
O=C(Nc1ccc(F)cc1)c1cc2c(s1)CCCC2	14% (inactive)
O=Cc1c(N2CCN(c3cccc(Cl)c3)CC2)nc2ccccn2c1=O	40.1% (active)
COc1ccccc1C(=O)COC(=O)CSCC(=O)Nc1cc(C)on1	11.1% (inactive)
O=C(N/N=C/c1ccc(O)c(O)c1)C1c2ccccc2Oc2ccccc21	-9.32% (inactive)
O=C(COC(=O)c1ccc([N+](=O)[O-])cc1Cl)NC(=O)c1ccccc1	-3.01% (inactive)
COC(=O)c1sccc1NC(=O)CSc1ccccc1NS(=O)(=O)c1cc(Cl)ccc1Cl	10% (inactive)
Cc1ccc(NNC(=O)c2c(F)cccc2Cl)cc1Cl	11.3% (inactive)
COc1ccc(C(=O)O/N=C(\N)Cc2ccc(Cl)cc2Cl)cc1OC	85.8% (active)

Structure (SMILES)	inhibition
Oc1c(Cl)cc(Cl)c(Cl)c1Cc1c(O)c(Cl)cc(Cl)c1Cl	90.7% (active)
COc1ccc(NC(=O)ON=C2c3ccccc3-c3ccccc32)cc1	8.51% (inactive)
Cc1ccc(-c2ccc(/C=C(\C#N)C(N)=S)o2)c([N+](=O)[O-])c1	51.5% (active)
Cc1ccc(-c2noc(CSc3nnc(-c4cccs4)n3C)n2)cc1	12.3% (inactive)
CN(C)CCN(C(=O)C1=COCCO1)c1nc2ccc(Cl)cc2s1	79.4% (active)
O=C(Cc1ccc(-n2c(=O)c3sccc3n(Cc3ccc(F)cc3)c2=O)cc1)NCc1ccco1	8.88% (inactive)
CCN(C[C@H]1N[C@@](CC)(C(=O)OC)[C@H]2C(=O)N(Cc3ccccc3)C(=O)[C@@H]12)S(=O)(=O)c1ccc(C(F)(F)F)cc1	12.3% (inactive)
Cc1ccc(NC(=O)c2cc(-c3ccccc3O)n[nH]2)cc1C	0.905% (inactive)
O=C(Cn1c(N2CCN(C/C=C/c3ccccc3)CC2)nc2ccccc21)c1ccccc1	30.9% (inactive)
Cc1nn(Cc2ccc(F)cc2)c(C)c1NC(=O)c1cccnc1Cl	-10.4% (inactive)
CCOC(=O)N/N=C/c1cn(Cc2ccccc2Cl)c2ccccc12	22% (inactive)
CC(C)c1ccc2c(c1)c(SC(C)(C)C)c(CC(C)(C)C(=O)O)n2Cc1ccc(Cl)cc1	3.33% (inactive)
O=C(OCC(=O)N1CCN(c2ccccc2)CC1)c1ccc([N+](=O)[O-])s1	-16.2% (inactive)
O=C(CNC(=O)c1cccnc1)N/N=C/c1cc(Br)c(O)c(Br)c1	-19.5% (inactive)
Cc1cc(OC(=O)c2c(Cl)cccc2Cl)nc(C)n1	-1.42% (inactive)
CC(=O)C1=C(O)C(=O)N(c2cccnc2)C1c1ccc([N+](=O)[O-])cc1 (stereo not given)	-3.83% (inactive)
O=C(COC(=O)c1ccc(Cl)nc1)NCc1cccs1	7.82% (inactive)
CC(C)CCn1cnc2c1c(=O)n(CC(=O)NC(N)=O)c(=O)n2Cc1ccccc1	2.63% (inactive)
CSC1=NCCN1C(=O)Cc1cccc2ccccc12	4.36% (inactive)
CSCCC(NC(=O)c1ccccc1)C(=O)N1CCCCCCC1 (stereo not given)	2.09% (inactive)
COc1ccc(-n2cnc3cc(NCc4ccco4)ccc32)cc1	35.3% (inactive)
COC(=O)c1sc(-c2ccc(C(C)(C)C)cc2)cc1NC(=O)/C=C/C(=O)O	-5.28% (inactive)
C=CCO/N=C/C1=C(O)C(C(=O)OC)C(C)(C)CC1=O (stereo not given)	6.77% (inactive)

Structure (SMILES)	inhibition
N/C(=N\OC(=O)CCc1ccccc1)c1ccc(Cl)cc1	57.5% (active)
COc1ccccc1CNS(=O)(=O)c1cc(C(=O)NCc2ccccn2)c(Cl)cc1Cl	3.96% (inactive)
CC1CCN(C(=S)c2cccc([N+](=O)[O-])c2)CC1	1.4% (inactive)
N#CCC(=O)N/N=C/c1cn(Cc2ccc3ccccc3c2)c2ccccc12	-20.2% (inactive)
C=C(C)COc1ccc(-c2ncncc2-c2ccc(OC)cc2)c(O)c1	17.4% (inactive)
CN(CC(=O)NCCc1ccccc1)S(=O)(=O)c1cnc[nH]1	-7.58% (inactive)
O=c1oc(-c2ccccc2NS(=O)(=O)c2ccc(Cl)cc2)nc2ccccc12	59.4% (active)
CCc1ccc(OCC(=O)NCC(c2ccc(Cl)cc2)N2CCCCC2)cc1 (stereo not given)	42.7% (active)
CCn1c(=O)c2ccccc2n(CC(=O)N2CCCc3ccccc32)c1=O	-2.71% (inactive)
CCCOc1ccc(NC(=O)C2OC3OC(C)(C)OC3C3OC(C)(C)OC23)cc1 (stereo not given)	-2.42% (inactive)
O=S(=O)(NC1CCCCC1)c1ccc(F)c2ccccc12	48.4% (active)
COc1ccc(CN2CCC(n3nccc3NC(=O)CCCc3ccccc3)CC2)cc1C	4.88% (inactive)
CC(C)CC(COCc1ccc(Cl)cc1)N1CCN(C(=O)c2ccc(C(F)(F)F)cc2)CCC1=O (stereo not given)	17.7% (inactive)
O=C1N[C@H](Cc2c[nH]c3ccccc23)COC(=O)[C@H](Cc2ccc(F)cc2)C/C=C\C[C@H]1CC(=O)N(CCO)Cc1ccccc1	-8.49% (inactive)
COCCNC(=O)C(OC(=O)c1cccs1)c1ccc(F)cc1 (stereo not given)	10.9% (inactive)
O=C(COC(=O)c1ccccc1)c1ccc2c(c1)OCCO2	3.76% (inactive)
O=C(Nc1nc(-c2ccco2)c(-c2ccco2)s1)c1ccco1	40.3% (active)
CCN(CC)S(=O)(=O)c1ccc(-c2cn3ccc(C)cc3n2)cc1	11.7% (inactive)
CCCN(CCC)C(=S)Nc1cc(C(=O)OC)ccc1C(=O)OC	-3.94% (inactive)
Cc1cccc(-c2nc3ccc(C(=O)NCCN4CCN(C)CC4)cc3nc2-c2cccc(C)c2)c1	11.7% (inactive)
CCN(Cc1ccccc1)S(=O)(=O)c1cc2c3c(c1)CCN3C(=O)CC2	-18.1% (inactive)
CCOc1ccc(N2C(=O)Nc3ccccc3C2(O)C(=O)NCc2ccco2)cc1 (stereo not given)	-6.83% (inactive)
CCN(CC)c1ccc(/C=N/NC(=O)c2cnccn2)c(O)c1	44.5% (active)

Structure (SMILES)	inhibition
c1ccc2c(c1)CSc1sccc1C2=C1CCNCC1	1.38% (inactive)
CCN(CC)C(=O)c1sc2nc(-c3ccccc3)ccc2c1N	18.6% (inactive)
O=C(O)c1ccccc1N=N/C(=N/Nc1cc(S(=O)(=O)O)ccc1O)c1ccccc1	0.626% (inactive)
COc1ccc(C(=O)CCC(=O)Nc2ccc(Cl)cc2)cc1	-25.2% (inactive)
N#Cc1ccccc1NC(=O)COc1c(Br)cc(Br)c2cccnc12	13.8% (inactive)
CC(=O)Nc1ccc(N2C(=O)C3C4C=CC(CC4)C3C2=O)cc1 (stereo not given)	3.72% (inactive)
Cc1nn(Cc2ccc(Cl)c(Cl)c2)c(C)c1NC(=O)c1cc(C2CC2)on1	43% (active)
C[C@@H](NC(=O)OC(C)(C)C)c1nnc(S(=O)(=O)Cc2ccccc2)o1	40.3% (active)
CC(C)(C)c1cc(C(=O)N/N=C/c2ccc([N+](=O)[O-])s2)n[nH]1	22% (inactive)
Cc1cc(-c2nnc(SCC(=O)Nc3ccc(S(N)(=O)=O)cc3)n2N)n[nH]1	-1.79% (inactive)
C=CC[C@H](CC(=O)N(CCO)Cc1ccccc1)C(=O)N[C@@H](COC(=O)[C@@H](CC=C)Cc1ccc(F)cc1)Cc1ccccc1	5.57% (inactive)
O=S(=O)(NC1CC1)c1ccc2c3c(cccc13)CC2	18.4% (inactive)
CCN(CCCCOC(=O)c1ccc(OC)c(OC)c1)C(C)Cc1ccc(OC)cc1 (stereo not given)	-1.12% (inactive)
OC(c1ccccc1)C(CN1CCOCC1)c1ccccc1 (stereo not given)	3.43% (inactive)
Cc1ccc(-c2cn3cc(C)ccc3n2)cc1	65% (active)
O=C(Nc1cc(S(=O)(=O)Nc2ccc(Cl)cc2)ccc1O)c1ccc(F)cc1F	-2.9% (inactive)
Cc1nnnn1/C(=C\c1ccccc1)C(=O)OCC(=O)N1CC2(C)CC1CC(C)(C)C2 (stereo not given)	62.3% (active)
O=C(Nc1cccc(F)c1)[C@@H]1CCCN1	-11.2% (inactive)
O=C(Cc1ccccc1)NC(=S)Nc1ccc(N2CCCCC2)cc1	40.2% (active)
COCCNC(=O)COc1ccc(N(C)S(=O)(=O)c2ccc3ccccc3c2)cc1	20.2% (inactive)
CCOc1ccc2nc(N3CCCN(C(=O)Nc4ccccc4C)CC3)c(C#N)cc2c1	2.29% (inactive)
